# Several values for one entry are separate records, joined by “and”; a condition that tells them apart may be missing. Identical values can stand only once. Activity calls are given as the source filed them. The calls were made as follows: active = hit-call score of the fitted dose curve at least 0.9, where 1 is the maximum; inactive = score below 0.9.
# Read-out: Intercellular Adhesion Molecule 1 (ICAM1), ICAM1 (gene 3383)
# Assay: BSK_hDFCGF_ICAM1: BioMAP Diversity Plus: hDFCGF Assay for Intercellular Adhesion Molecule 1 (ICAM1) Biomarker Activity (AID 2284287)
# Conditions: primary human foreskin fibroblasts
# Method: BSK_hDFCGF is a cell-based, multiplexed-readout assay that uses foreskin fibroblast, a human skin primary cell, with measurements taken at 24 hours after chemical dosing in a 96-well plate.BSK_hDFCGF_ICAM1 is an assay component measured in the BSK_hDFCGF assay. It measures ICAM-1 antibody related to regulation of gene expression using ELISA technology.Data from the assay component BSK_hDFCGF_ICAM1 was analyzed at the endpoint, BSK_hDFCGF_ICAM1, in the positive analysis fitting direction relative to DMSO as the negative control and baseline of activity. Using a type of binding reporter, gain or loss-of-signal activity can be used to understand protein changes. To generalize the intended target to other relatable targets, this assay endpoint is annotated to the 'cell adhesion molecules' intended target family, where the subfamily is 'Immunoglobulin CAM'.
# The levels of cell surface (or secreted, indicated by the prefix "s") biomarker endpoints were measured by ELISA. Overt cytotoxicity to cells in confluent adherent cultures (all systems other than the BT system) was assessed by measuring total protein levels using sulforhodamine B (SRB) staining in parallel cultures at the time of biomarker measurements, indicated as SRB endpoints. For proliferation assays for adherent cell types, individual cell types are cultured at sub-confluence and relative cell numbers quantified by SRB staining at time points optimized for each system (48 h: 3C and CASM3C systems; 72 h: BT and HDF3CGF systems; 96 h: SAg system). SRB was performed by staining cells with 0.1% SRB after fixation with 10% TCA and reading wells at 560 nm.Viability and proliferation of PBMC (T cells) was quantified by Alamar Blue reduction for the SAg and BT systems. For PBMC viability (referred to as PBMC Cytotoxicity within the assay endpoint names), cells were plated (75,000/well in a 96-well plate) and then chemical samples added for 1 h before addition of activators, SEB and TSST-1 (20 ng/mL final concentration each). Cells were incubated for 90 h. Then, Alamar Blue (20 uL/well) (Invitrogen, Cat DAL1100) was added for 6 h, and the plates were read with a fluorescence microplate reader at 546/580 nm (excitation/emission). For PBMC proliferation, cells were plated and activated as above but incubated for only 16 h prior to addition of Alamar Blue. Plates were read after 6 h.
SMILES,outcome,AC50
COc1cc(CNC(=O)CCCC/C=C/C(C)C)ccc1O,inactive,
CCC[Si](OC(C)=O)(OC(C)=O)OC(C)=O,inactive,
Cc1c(C(N)=O)cc([N+](=O)[O-])cc1[N+](=O)[O-],inactive,
COc1ccccc1Oc1c(NS(=O)(=O)c2ccc(C(C)(C)C)cc2)nc(-c2ncccn2)nc1OCCO,inactive,
COc1ccc(C(=O)c2ccccc2O)c(O)c1,inactive,
CC(C)C1OCCN1CCOC(=O)NCCCCCCNC(=O)OCCN1CCOC1C(C)C (configuration not stated),inactive,
CCCCC(CC)COC(=O)C=Cc1ccc(OC)cc1 (configuration not stated),inactive,
OC(C(F)(F)F)(C(F)(F)F)C(O)(C(F)(F)F)C(F)(F)F,inactive,
C1CN(CCOCCN2CCOCC2)CCO1,inactive,
O=[N+]([O-])c1cc(S(=O)(=O)Nc2ccccc2)ccc1Nc1ccccc1,,31 µM (active) and 36.6 µM (active)
CN(C)Cc1cc(C(C)(C)C)c(O)c(C(C)(C)C)c1,inactive,
CC[N+](CC)(CC(=O)Nc1c(C)cccc1C)Cc1ccccc1 (tested in a mixture with another compound),inactive,
